# Experimental data taken from PubChem BioAssay (EPA / NIEHS).
# “And” between values parts separate entries of the source, which are not always exact repeats. Equal values may be shown once. Records with an inconclusive call do not appear. Where a structure was tested more than once in an assay, its records may differ in their call. The source made the active and inactive calls. Rule for the calls, unless noted: active = hit-call score of the fitted dose curve at least 0.9, where 1 is the maximum; inactive = score below 0.9.
# Key:
# [1] = CCTE_Harrill_HTTr_Viability_MCF7: CCTE's 6-hour Cell Viability Assessment for the High-Throughput Transcriptomics (HTTr) Platform, in MCF-7 cells cultured in DMEM + 10% fetal bovine serum, Harrill Lab (AID 2284010)
# Outline: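 MCF-7 cells in DMEM + 10% FBS, 384-well, exposed 6 h to an eight-point dilution series. Membrane integrity scored by high-content imaging of propidium iodide exclusion; bidirectional fit versus DMSO.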
# [2] = CCTE_Shafer_MEA_acute_spike_number: CCTE's Neural Acute Assay for Total Number of Spikes, Shafer Lab (AID 2284008);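 for AC50: curve fitted for decrease in spike count so AC50 reflects inhibitors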
# Outline: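 Using an adaptive detector set to 8x rms noise, spikes were counted in 40-min windows before and after compound addition (0.03-40 uM) to rat cortical networks at 37 C; the well-level change from baseline was analysed relative to DMSO.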
# [3] = CCTE_Shafer_MEA_acute_firing_rate_mean: CCTE's Neural Acute Assay for Mean Firing Rate, Shafer Lab (AID 2284009);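 note: analyzed for loss of signal so actives lower firing rate relative to DMSO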
# Outline: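 Rat primary cortical neurons on 48-well MEA plates, dosed at 0.03-40 uM on DIV 13 or 15; 40 min spontaneous activity recorded at 37 C before and after compound. Spike rate per electrode averaged per well, expressed as percent change from baseline.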
# [4] = CCTE_Harrill_HTTr_Apoptosis_MCF7: CCTE's 6-hour Apoptosis Assessment for the High-Throughput Transcriptomics (HTTr) Platform, in MCF-7 cells cultured in DMEM + 10% fetal bovine serum, Harrill Lab (AID 2284011)
# Outline: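 Apoptosis in MCF-7 cells grown in DMEM with 10% fetal bovine serum was scored after a six hour exposure by high content imaging of caspase-3/7 activation (CellEvent Caspase 3/7 Green), with DMSO serving as negative control and baseline.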
# [5] = CCTE_Shafer_MEA_acute_burst_number: CCTE's Neural Acute Assay for Single-Electrode Bursts, Shafer Lab (AID 2284013)
# Outline: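 Primary rat cortical neurons on 16-electrode MEA wells, treated on DIV 13 or 15 with compound at 0.03-40 uM. Single-electrode burst count from 40-min recordings at 37 C before and after exposure; percent change from baseline per well, DMSO negative control.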
# [6] = CCTE_Shafer_MEA_acute_per_burst_spike_number_mean: CCTE's Neural Acute Assay for Average Number of Spikes Per Burst, Shafer Lab (AID 2284015);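 note: hits are decreases in mean spikes per burst versus baseline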
# Outline: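 Read-out: percent change in mean spikes per burst, each well's post-exposure 40-min recording versus its own 40-min baseline. Rat cortical cultures, DIV 13 or 15, compounds 0.03-40 uM; DMSO is negative control, loss-of-signal fitting.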
# [7] = CCTE_Shafer_MEA_acute_interburst_interval_mean: CCTE's Neural Acute Assay for Mean Interburst Interval, Shafer Lab (AID 2284016);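 note: percent change of mean interburst interval versus each well's own pre-dose baseline; curves fitted for decrease in interburst interval relative to DMSO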
# Outline: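 Rat cortical cultures, DIV 13/15; 20 min equilibration, 40 min baseline, compound 0.03-40 uM, 40 min re-recording, 37 C. Spikes detected at 8x rms noise (300-5000 Hz band-pass). Endpoint: % change in interburst interval, fitted in loss direction vs DMSO.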
# [8] = CCTE_Shafer_MEA_acute_burst_percentage_mean: CCTE's Neural Acute Assay for Percentage of Spikes in a Burst, Shafer Lab (AID 2284017);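 for AC50: curve fitted for loss of signal so potency reflects decreased burst percentage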
# Outline: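 Rat cortical cultures, DIV 13/15, 37 C. Spikes detected at 8x rms noise (300-5000 Hz band-pass). Burst spikes/total spikes averaged across electrodes per well; % change post- vs pre-treatment (40 min each), loss-of-signal fit vs DMSO.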
# [9] = CCTE_Shafer_MEA_acute_burst_percentage_std: CCTE's Neural Acute Assay for Standard Deviation of Burst Percentage, Shafer Lab (AID 2284018);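 note: fitted in the negative direction so actives lower burst percentage SD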
# Outline: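 Rat primary cortical neurons on 48-well MEAs, DIV 13 or 15, 37 C. 40-min baseline then 40-min recording with compound (0.03-40 uM); well-level SD of per-electrode burst spike percentage, expressed as percent change from baseline.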
# [10] = CCTE_Harrill_HTTr_CellCount_MCF7: CCTE's Cell Proliferation Assessment for the High-Throughput Transcriptomics (HTTr) Platform, Harrill Lab (AID 2284012; active = hit-call score of the fitted dose curve at least 0.9, where 1 is the maximum;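 note: cells exposed to compound for six hours; intended direction is loss of nuclei count meaning fewer cells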)
# Outline: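 MCF7 cells exposed 6 hours to an eight-point dilution series; Hoechst-stained nuclei counted by high-content imaging. Bidirectional curve fitting against DMSO baseline.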
smiles,measurement,setting,value
CN(C)c1ccc(C(=O)c2ccc(N(C)C)cc2)cc1,outcome,[1],inactive
ClCCOCCCl,outcome,[2],inactive
same,outcome,[3],inactive
same,outcome,[1],inactive
same,outcome,[4],inactive
same,outcome,[5],inactive
same,outcome,[6],inactive
same,outcome,[7],inactive
same,outcome,[8],inactive
same,outcome,[9],inactive
Cc1ccc(N)c(N)c1,outcome,[2],inactive
same,outcome,[3],inactive
same,outcome,[1],inactive
same,outcome,[4],inactive
same,outcome,[5],inactive
same,outcome,[6],inactive
same,outcome,[7],inactive
same,AC50,[8],20 µM (active)
same,outcome,[9],inactive
CCCCCCCCn1sccc1=O,outcome,[2],inactive
same,outcome,[3],inactive
same,outcome,[1],inactive
same,outcome,[5],inactive
same,outcome,[6],inactive
same,outcome,[7],inactive
same,AC50,[8],8.26 µM (active)
same,outcome,[9],inactive
c1ccc(N=Nc2ccccc2)cc1,outcome,[2],inactive
same,outcome,[3],inactive
same,outcome,[1],inactive
same,outcome,[5],inactive
same,outcome,[6],inactive
same,AC50,[7],34.6 µM (active)
same,AC50,[8],26.8 µM (active)
same,AC50,[9],36.2 µM (active)
N#CC(Br)Br,outcome,[2],inactive
same,outcome,[3],inactive
same,outcome,[1],inactive
same,outcome,[4],inactive
same,outcome,[5],inactive
same,outcome,[6],inactive
same,outcome,[7],inactive
same,outcome,[8],inactive
same,outcome,[9],inactive
CC(C)(O)c1cnn2c(-c3ccc(F)c(-c4c(F)cccc4C#N)c3)cnc2n1,AC50,[2],0.713 µM (active)
same,AC50,[3],0.789 µM (active)
same,outcome,[1],inactive
same,AC50,[5],1.18 µM (active)
same,outcome,[6],inactive
same,outcome,[7],inactive
same,AC50,[8],20 µM (active)
same,outcome,[9],inactive
CCCCCOC(=O)c1ccccc1C(=O)OCCCCC,AC50,[2],2.58 µM (active)
same,AC50,[3],2.58 µM (active)
same,outcome,[1],inactive
same,AC50,[5],5.2 µM (active)
same,AC50,[6],4.26 µM (active)
same,AC50,[7],1.49 µM (active)
same,AC50,[8],9.17 µM (active)
same,outcome,[9],inactive
ClC1=C(Cl)C2(Cl)C3C(Cl)C=CC3C1(Cl)C2(Cl)Cl (stereo not drawn),AC50,[2],7.52 µM (active)
same,AC50,[3],7.53 µM (active)
same,outcome,[1],inactive
same,outcome,[4],inactive
same,outcome,[10],inactive
same,AC50,[5],20 µM (active)
same,AC50,[6],4.15 µM (active)
same,outcome,[7],inactive
same,AC50,[8],0.72 µM (active)
same,AC50,[9],20 µM (active)
[Cl-].[Cl-].[Hg+2],AC50,[2],31.4 µM (active)
same,AC50,[3],31 µM (active)
same,outcome,[1],inactive
same,outcome,[5],inactive
same,outcome,[6],inactive
same,outcome,[7],inactive
same,AC50,[8],20 µM (active)
same,outcome,[9],inactive
C[C@]12C=CC3=C4CCC(=O)C=C4CC[C@H]3[C@@H]1CC[C@@H]2O,outcome,[1],inactive
CC(C)(OOC(C)(C)c1ccccc1)c1ccccc1,outcome,[2],inactive
same,outcome,[3],inactive
same,outcome,[1],inactive
same,outcome,[5],inactive
same,outcome,[6],inactive
same,outcome,[7],inactive
same,outcome,[8],inactive
same,outcome,[9],inactive
O=Cc1ccco1,outcome,[2],inactive
same,outcome,[3],inactive
same,outcome,[6],inactive
same,outcome,[7],inactive
same,outcome,[8],inactive
same,outcome,[9],inactive
CCC[CH2][Sn]([Cl])([CH2]CCC)[CH2]CCC,AC50,[2],40.1 nM (active) and 70.2 nM (active)
same,AC50,[3],40.3 nM (active) and 70.2 nM (active)
same,AC50,[1],11.8 µM (active)
same,AC50,[10],17.2 µM (active)
same,AC50,[5],40 nM (active) and 66.5 nM (active)
same,AC50,[6],198 nM (active) and 150 nM (active)
same,AC50,[7],0.382 µM (active)
same,outcome,[7],inactive
same,AC50,[8],221 nM (active) and 330 nM (active)
same,AC50,[9],7.27 µM (active)
same,outcome,[9],inactive
CCCCOC(=O)c1ccccc1C(=O)OCc1ccccc1,AC50,[2],3.11 µM (active)
same,AC50,[3],3.11 µM (active)
same,outcome,[1],inactive
same,AC50,[5],2.71 µM (active)
same,AC50,[6],5 µM (active)
same,AC50,[7],3.83 µM (active)
same,AC50,[8],6.09 µM (active)
same,AC50,[9],5 µM (active)
O=C(O)C1C2CCC(O2)C1C(=O)O (stereo not drawn),outcome,[1],inactive
COC(=O)Nc1nc2ccccc2[nH]1,outcome,[2],inactive
same,outcome,[3],inactive
same,outcome,[1],inactive
same,outcome,[5],inactive
same,outcome,[6],inactive
same,outcome,[7],inactive
same,outcome,[8],inactive
same,outcome,[9],inactive
O=[N+]([O-])c1ccc(Oc2ccc(Cl)cc2Cl)cc1,AC50,[2],9.28 µM (active)
same,AC50,[3],9.76 µM (active)
same,outcome,[1],inactive
same,outcome,[4],inactive
same,outcome,[5],inactive
same,outcome,[6],inactive
same,AC50,[7],4.1 µM (active)
same,AC50,[8],10.6 µM (active)
same,outcome,[9],inactive
c1ccc(NNc2ccccc2)cc1,outcome,[2],inactive
same,outcome,[3],inactive
same,outcome,[1],inactive
same,outcome,[5],inactive
same,AC50,[6],20 µM (active)
same,outcome,[7],inactive
same,outcome,[9],inactive
CCC(C)c1ccc(O)cc1 (stereo not drawn),AC50,[2],20 µM (active)
same,AC50,[3],20 µM (active)
same,outcome,[1],inactive
same,outcome,[4],inactive
same,outcome,[5],inactive
same,AC50,[6],32 µM (active)
same,AC50,[7],30 µM (active)
same,AC50,[8],29.6 µM (active)
same,outcome,[9],inactive
CCN(CC)N=O,outcome,[2],inactive
same,outcome,[3],inactive
same,outcome,[1],inactive
same,outcome,[4],inactive
same,outcome,[10],inactive
same,outcome,[5],inactive
same,outcome,[6],inactive
same,outcome,[7],inactive
same,outcome,[8],inactive
same,outcome,[9],inactive
Clc1ccc(C(c2ccc(Cl)cc2)C(Cl)Cl)cc1,AC50,[2],2.95 µM (active)
same,AC50,[3],2.94 µM (active)
same,outcome,[1],inactive
same,AC50,[5],2.56 µM (active)
same,outcome,[6],inactive
same,outcome,[7],inactive
same,AC50,[8],5.41 µM (active)
same,outcome,[9],inactive
ClC1=C(Cl)[C@]2(Cl)[C@H]3[C@H]([C@@H]4C=C[C@H]3C4)[C@@]1(Cl)C2(Cl)Cl,outcome,[2],inactive
same,outcome,[3],inactive
same,outcome,[1],inactive
same,outcome,[4],inactive
same,outcome,[5],inactive
same,outcome,[6],inactive
same,outcome,[7],inactive
same,outcome,[8],inactive
same,outcome,[9],inactive
